Inhibition data for 51 molecules are collected here from PubChem BioAssay AID504592 (Broad Institute, 2011).

Out of some 1,100 compounds screened, about 540 (49%) were called active. Not shown: some 5% with an inconclusive outcome. So high a share suggests a set chosen from earlier hits. A selection follows. A number with no mark means an inactive call. No stated cut-off is given here; in the data, active means inhibition above about 54%; inconclusive means no clear call, values can overlap the other calls; inactive means below that.

A short description of this assay: prion 5' UTR mRNA inhibition, cherry-pick retest (AID 504592). The following applies: cell-based prion protein 5' UTR reporter, plate reader; at 2.5 µM; hits give high values.
Usually inhibition stands for the drop in the measured response relative to a control, in per cent. With `NC(=O)c1ccc(NC(=O)COC(=O)c2ccc([N+](=O)[O-])cc2)cc1`, the inhibition was 91.9% (active).

For `O=C(C1=C[C@H](c2coc3ccccc3c2=O)C[C@H](OCc2ccc(CO)cc2)O1)N1CCN(Cc2ccccc2)CC1`, the inhibition was -63.6%.

For `CCOc1cc(NS(=O)(=O)c2ccc(OC)cc2)c(OCC)cc1NC(C)=O`, the inhibition is -19.5%.

With `COc1ccc(C2=Nn3c(nnc3-c3ccccc3OC)SC2)cc1OC1CCCC1`, the inhibition was 79.2% (active).

With `O=C(Nc1ccc2c(c1)OCCO2)C1CCCC1`, the inhibition is 33.2%.

`C=CCOc1ccc(/C=C2\SC(=S)N(CCC(=O)O)C2=O)cc1`: the inhibition is 61.2% (active).

Turning to `O=C(NNC(=O)c1ccccc1O)c1ccccc1O`, the inhibition was 62.2% (active).

With `Cc1cc(Nc2ccccc2)n(C(=O)c2ccc(N)cc2)n1`, the inhibition is 12%.

As to `CC(=O)OC1C2(CC3N4C(=O)C5(CO)SSC4(CC31O)C(=O)N5C)OC(C)C(C)(C)C2=O` (stereo unspecified), the inhibition is 98.2% (active).

On to `COc1cc([N+](=O)[O-])ccc1NC(=S)N1CCN(c2ccccn2)CC1`, for which the inhibition was -10.7%.

Consider `COc1cccc2c1C(=O)c1c(O)c3c(c(O)c1C2=O)CC(O)(C(C)=NNC(=O)c1ccc(Cl)c(Cl)c1)CC3OC1CC(N)C(O)C(C)O1` (stereo unspecified), for which the inhibition was 82.4% (active).

Turning to `Cc1cc(NC(=O)/C=C/C(=O)N(CC(=O)NC2CCCC2)c2ccc(F)cc2)no1`, the inhibition was 15.5%.

As to `COc1ccccc1N1CCN(C(=O)c2cc(=O)c3cc(C)cc(C)c3o2)CC1`, the inhibition was 91.6% (active).

As for `Cc1ccc(S(=O)(=O)Nc2nc3ccccc3s2)cc1[N+](=O)[O-]`, the inhibition is 79.1% (active).

Consider `CN(CCO)c1ccc(/C=N/Nc2nncc3ccccc23)cc1`, for which the inhibition is 72.6% (active).

Consider `COc1cc(OC)cc(C(=O)N[C@H](C(=O)Nc2nc3ccccc3[nH]2)C(C)C)c1`, for which the inhibition is 44.9%.

For `Cc1ccc(-c2cccc([C@H]3[C@@H]4C=CC[C@@H](C)[C@@H]4C(=O)N3Cc3ccccc3)c2)cc1`, the inhibition was -13.7%.

Take `O=C(CN1C(=O)c2ccccc2S1(=O)=O)N1CCc2ccccc21`: the inhibition is 80% (active).

Regarding `O=c1oc2ccccc2cc1-c1cn(-c2ccccc2)c(=S)[nH]1`, the inhibition is 86.9% (active).

As for `CCC(C)(O)C(=O)OC1C(=O)OC2CC3C(C)=CC(=O)C(O)C3(C)C3C4(O)OCC23C1C(C)C4O` (stereo unspecified), the inhibition is 83% (active).

For `COc1ccc(C(=O)/C=C/Nc2ccccn2)cc1`, the inhibition is 73.9% (active).

In the case of `O=C(CSc1ncnc2sccc12)N1CCN(C(=O)c2cccs2)CC1`, the inhibition is 9.5%.

As for `CCn1c(=O)c(=O)[nH]c2c(=O)oc3ccc(S(=O)(=O)Nc4ccc(OC)cc4)cc3c21`, the inhibition is -6.15%.

On to `Nc1ccc(OCC(O)C[n+]2ccc(CCS(=O)(=O)[O-])cc2)cc1` (stereo unspecified), for which the inhibition was -71.6%.

For the molecule `CC(C)(C)c1ccc(Oc2ccc(N)cc2)cc1`, the inhibition was 85.6% (active).

In the case of `COc1cc(SC)ccc1C(=O)Nc1nc(C)cs1`, the inhibition is 79% (active).

Turning to `C/C(=N\NC(=O)c1cc2c(s1)CCC(C)C2)c1cccnc1` (stereo unspecified), the inhibition was -16.9%.

Consider `COc1ccc(OC)c(Cc2cnc3nc(N)nc(N)c3c2C)c1`, for which the inhibition is -3.64%.

For the molecule `OCC1(Cc2ccccc2)CCN(Cc2cc3ccccc3o2)CC1`, the inhibition is -6.23%.

Turning to `CN(c1ccc2nc3ccccc3c(=O)n2n1)C1CCCCC1`, the inhibition was 86.2% (active).

Take `O=C1/C(=C\c2ccc([N+](=O)[O-])cc2)CS(=O)(=O)C/C1=C/c1ccc([N+](=O)[O-])cc1`: the inhibition was 85.3% (active).

For `CC(=O)c1ccc(Oc2cc(C)nc(-n3nc(C)cc3C)n2)cc1`, the inhibition is 83.7% (active).

As to `Cc1ccc2nc(-c3ccc(Br)cc3)cn2c1`, the inhibition was 40%.

As to `CC1Cc2ccccc2N1C(=O)c1cc2sccc2n1Cc1ccccc1` (stereo unspecified), the inhibition is -33.3%.

Turning to `CC12CCC3C(CCC4CC(=O)CCC43C)C1CC(=NO)C2=O` (stereo unspecified), the inhibition is 0.372%.

For the molecule `COC1C(O)C(C)OC(OC2CCC3(C=O)C(CCC4C3CCC3(C)C(C5=CC(=O)OC5)CCC43O)C2)C1O` (stereo unspecified), the inhibition is 91.9% (active).

With `Cc1ccc(CCC(=O)Nc2ncc(Cc3cc(Cl)ccc3Cl)s2)o1`, the inhibition is 89.3% (active).

As to `Oc1ccc(N2CCN(C(=S)NCc3ccccc3)CC2)cc1`, the inhibition was -21.4%.

As for `Cc1ccc(/C=N/NC(=O)COc2ccccc2-c2ccccc2)cc1`, the inhibition was 87.8% (active).

In the case of `CN(NC(=O)c1ccccc1F)c1nc(C(F)(F)F)nc2ccccc12`, the inhibition was 86.4% (active).

Regarding `COC(=O)Cc1[nH]n(-c2nc3ccccc3s2)c(=O)c1C(C)=Nc1ccc(OC)cc1`, the inhibition was 80.6% (active).

Regarding `CCC(C)Cn1c(O)cc2nn(-c3nc4ccccc4s3)c(=O)c-2c1C` (stereo unspecified), the inhibition was 89.8% (active).

For the molecule `CC(C)(C)C1CCc2c(sc3nc(SCC(N)=O)nc(N)c23)C1` (stereo unspecified), the inhibition was -25.3%.

In the case of `O=C1[C@@H](c2ccccc2)[C@@H](c2ccccc2)N1c1cccnc1`, the inhibition is -4.06%.

In the case of `CSc1nc(-c2ccccc2)nc(C(Cl)Cl)n1`, the inhibition is 89.8% (active).

Regarding `CCCCNS(=O)(=O)CCNCc1ccccc1OC`, the inhibition was -14.3%.

Turning to `COc1ccc(C(=O)Nc2ccccc2C(=O)N/N=C/c2ccc(O)c(OC)c2)cc1`, the inhibition was 71.2% (active).

Turning to `CCCOC(=O)c1[nH]c2c(c1C)C(=O)CC(c1cccs1)C2` (stereo unspecified), the inhibition is 88.2% (active).

In the case of `C=CCn1c(C)cc(C2=NNC(=NCC)SC2)c1C`, the inhibition is 95.3% (active).

Regarding `Cc1ccc(-c2cn3cc(C)ccc3n2)cc1`, the inhibition is 89.9% (active).

In the case of `Clc1ccc2nc(-c3ccccc3)nc(C(Cl)Cl)c2c1`, the inhibition is 89.1% (active).
